ATG4B inhibitor: ATG4B protease inhibitors, primary screen, biochemical, fluorescence, uHTS. ATG4B cleavage of LC3-PLA2, NBD-HPC fluorescence, 1 h. inhibition, % at 8.33 µM. 340,000 tested, 0.51% active. AID 504462, 2011; in the data active means inhibition above about 40%
MEKK2mut PB1 HTS: MEK5 binding signal on mutant MEKK2 PB1, primary screen, biochemical, multiplex bead flow cytometry, Alexa488-MEK5; percent response, % at 10 µM; AID 1530, 2009; 290,000 tested, 0.35% active; Alexa488-MEK5 binding to MEKK2 mutant; in the data active means percent response above about 24%, passing the limit was not always enough
MEKK2 WT-MEK5: modulators of MEK5 binding to wildtype MEKK2, primary screen, biochemical, multiplex bead flow cytometry, Alexa488-MEK5. Mitogen-activated protein kinase kinase kinase 2 (Homo sapiens), Q9Y2U5. Alexa488-MEK5 binding to MEKK2 WT; actives lie on both sides. binding response (% of control), % at 10 µM. 290,000 tested, 1.1% active; in the data active means binding response below about 67% or above about 130%
PREPL inhibitor: PREPL enzyme inhibitors, primary screen, biochemical, fluorescence polarization; 320,000 tested, 0.68% active; inhibition, % at 5.96 µM; AID 2751, 2010; Prolyl endopeptidase-like (Homo sapiens), Q4J6C6; recombinant PREPL, fluorescence polarization activity-based probe; in the data active means inhibition above about 43%;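 further: 0% = enzyme with DMSO and 100% = wells lacking enzyme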
UBC13 inh: UBC13 polyubiquitin chain formation inhibitors, primary screen, biochemical, TR-FRET, uHTS; 330,000 tested, 0.47% active; AID 485273, 2010; inhibition, % at 20 µM; Ubiquitin-conjugating enzyme E2 N (Homo sapiens), P61088; in the data active means inhibition above about 45%, passing the limit was not always enough
Target sequence (P61088 whole entry, looked up): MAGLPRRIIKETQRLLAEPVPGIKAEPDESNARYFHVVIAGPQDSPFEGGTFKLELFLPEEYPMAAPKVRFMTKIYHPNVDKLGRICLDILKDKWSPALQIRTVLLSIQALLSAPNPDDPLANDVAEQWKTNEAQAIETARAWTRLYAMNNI
MEKK3 PB1 HTS: modulators of MEKK3-MEK5 PB1 binding, primary screen, biochemical, wildtype MEKK3, multiplex bead flow cytometry, Alexa488-MEK5; Mitogen-activated protein kinase kinase kinase 3 (Homo sapiens), Q99759; bead-based flow cytometry, Alexa488-MEK5 binding to MEKK3; actives lie on both sides; 0 = blocked by unlabeled MEK5, 100 = vehicle; binding response (% of control), % at 10 µM; 290,000 tested, 1.4% active; AID 1529, 2009;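 active means binding response more than 3 SD above or below the average of its plate-row segment, actives on both sides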;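 further: Alexa488 bead fluorescence after subtracting the streptavidin-only scavenger bead signal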
Target sequence (Q99759 whole entry, looked up): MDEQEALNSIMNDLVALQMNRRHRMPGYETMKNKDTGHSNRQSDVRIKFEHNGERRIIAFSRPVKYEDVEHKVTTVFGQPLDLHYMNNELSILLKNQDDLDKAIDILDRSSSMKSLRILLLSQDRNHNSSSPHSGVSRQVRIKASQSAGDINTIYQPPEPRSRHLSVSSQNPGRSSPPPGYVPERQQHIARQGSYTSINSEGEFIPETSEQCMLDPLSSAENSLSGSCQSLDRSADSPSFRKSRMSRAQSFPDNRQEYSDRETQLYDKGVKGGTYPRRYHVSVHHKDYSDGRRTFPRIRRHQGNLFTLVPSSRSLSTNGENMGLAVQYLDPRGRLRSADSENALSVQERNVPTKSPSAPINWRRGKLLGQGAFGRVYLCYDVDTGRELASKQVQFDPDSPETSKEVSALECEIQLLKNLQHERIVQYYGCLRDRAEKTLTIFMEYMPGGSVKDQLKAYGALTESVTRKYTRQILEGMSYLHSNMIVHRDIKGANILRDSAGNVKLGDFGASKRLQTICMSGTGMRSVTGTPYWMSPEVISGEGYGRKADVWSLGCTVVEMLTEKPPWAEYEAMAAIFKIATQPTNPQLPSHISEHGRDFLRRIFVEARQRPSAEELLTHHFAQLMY
MEKK2wt confirm: modulators of MEK5 binding to wildtype MEKK2, confirmation, biochemical, single concentration, multiplex bead flow cytometry | shares compounds with MEKK3 PB1 HTS | AID 1892, 2009 | binding response (% of control), % at 10 µM | 5,900 tested, 2.4% active | Alexa488-MEK5 binding to MEKK2 WT; actives lie on both sides; in the data active means binding response below about 16% or above about 210%; inactive means in between
MEKK2mut confirm: mutant MEKK2 PB1-MEK5 binding signal retest – biochemical, single concentration, multiplex bead flow cytometry, confirmation; percent response, % at 10 µM; Alexa488-MEK5 binding to MEKK2 mutant; AID 1893, 2009; shares compounds with MEKK3 PB1 HTS; 5,900 tested, 2% active; in the data active means percent response mostly above about 71%, no sharp cut-off; inactive means mostly below about 38%;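 further: higher means compound restores mutant binding toward wildtype level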
MEKK3-MEK5 inh: MEKK3 wild-type PB1 binding to MEK5, inhibitors, confirmation, biochemical, bead multiplex flow cytometry, single concentration, wildtype. shares compounds with MEKK3 PB1 HTS. AID 1894, 2009. Alexa488-MEK5 binding to MEKK3; active compounds read low. 5,900 tested, 1.8% active. binding response (% of control), % at 10 µM;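 active means binding response below 72% of control, or above a set upper limit, though filed actives all read lower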;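 further: 100% = DMSO only wells and 0% = binding blocked by excess unlabeled MEK5; lower values mean stronger disruption of MEK5 binding to MEKK3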
The depositor's hits bear a star; u = inconclusive; x = no result shown; [ ] = dose if it differs, or a comment. Only some compounds are listed: those with a hit (about 3.1% of all), similar ones and a draw of the others.

SMILES | ATG4B inhibitor | MEKK2mut PB1 HTS | MEKK2 WT-MEK5 | PREPL inhibitor | UBC13 inh | MEKK3 PB1 HTS | MEKK2wt confirm | MEKK2mut confirm | MEKK3-MEK5 inh
CN(C)S(=O)(=O)c1ccc(Cl)c(NC(=O)COC(=O)CNS(=O)(=O)c2c(F)cccc2F)c1 | -3.1 | x | x | x | x | x | x | x | x
CCOC(=O)c1cc(C)n(CCc2ccccc2)c1C | 4.8 | 6.0 | 105.0 | 2.0 | -6.4 | 104.0 | x | x | x
O=C1CC(C(=O)N2CCc3ccccc32)CN1c1cccc(C(F)(F)F)c1 (stereo unspecified) | -0.3 | x | x | 22.7 | 4.5 | x | x | x | x
O=C(O)CC1(CC(=O)NCc2ccc(C(F)(F)F)cc2)CCCCC1 | -7.4 | 23.0 | 125.0 | 6.9 | -6.8 | 128.0* | 100.0 | -4.0 | 101.0
CCN(CC)S(=O)(=O)c1ccc(N2CCN(C)CC2)c(NC(=O)CSCC(=O)Nc2cccc(C)c2)c1 | 10.7 | x | x | 10.8 | 13.0 | x | x | x | x
COc1cccc2c1C(=O)c1c(O)c3c(c(O)c1C2=O)C[C@@](O)(C(=O)CO)C[C@@H]3OC1CC(N)C(O)C(C)O1 (stereo partly specified) | -16.7 | x | x | x | x | x | x | x | x
COc1cc(C)ccc1OCCOCCOc1ccc([N+](=O)[O-])cc1 | -13.0 | 1.0 | 105.0 | -10.0 | 0.8 | 134.0* | 104.0 | -3.0 | 99.0
On1c(-c2ccccc2Cl)nc2ccccc21 | 7.5 | 0.0 | 117.0 | 0.6 | 6.0 | 132.0* | 92.0 | -7.0 | 100.0
COC(=O)c1c(C)oc(C)c1S(=O)(=O)Nc1ccccc1 | -8.7 | 24.0 | 130.0 | 8.4 | 0.3 | 132.0* | 98.0 | -2.0 | 102.0
COc1ccccc1NC(=O)c1ccc(NC(=O)COC(=O)C2CCCCC2)cc1 | -8.1 | 1.0 | 112.0 | -3.3 | -0.1 | 137.0* | 106.0 | -1.0 | 108.0
COc1ccc(/C=C/C(=O)NC(=S)Nc2cc([N+](=O)[O-])ccc2O)cc1OC | -10.2 | -5.0 | 94.0 | 7.7 | -69.1 | 93.0 | x | x | x
CN(c1ccccc1)S(=O)(=O)c1ccc(NC(=O)CC(=O)c2ccccc2)cc1 | 9.5 | x | x | x | x | x | x | x | x
NS(=O)(=O)c1ccc(NC(=O)c2c(F)cccc2Cl)cc1 | -16.2 | 26.0 | 130.0 | 20.7 | -8.1 | 131.0* | 106.0 | -4.0 | 104.0
CCC(C)NC(=O)/C=C1\Sc2ccccc2NC1=O (stereo unspecified) | -7.3 | 2.0 | 109.0 | -1.4 | 2.2 | 135.0* | 102.0 | -3.0 | 100.0
Cc1ccc(C(=O)N(Cc2nc3ccccc3c(=O)[nH]2)C2CCCC2)cc1 | -1.5 | -1.0 | 93.0 | -22.5 | 8.6 | 96.0 | x | x | x
CC(C)N1CCC2(CC1)N=C(c1ccc3c(c1)OCO3)CC(c1cc(Cl)ccc1O)N2 (stereo unspecified) | 5.4 | 26.0* | 138.0* | -4.7 | 14.4 | 111.0 | 122.0 | 8.0 | 107.0
COc1ccc(C2NN=C(c3c[nH]c4ccccc34)C2O)cc1 (stereo unspecified) | 8.4 | 213.0* | 55.0* | 9.0 | 1.9 | 93.0 | 96.0 | -6.0 | 99.0
COc1ccc2c(/C=C/c3cc[n+](C)cc3)c[nH]c2c1 | -3.0 | 48.0* | 168.0* | 16.4 | -151.3 | 104.0 | 101.0 | -1.0 | 93.0
CCCCN(CC)CCNC(=O)c1nn(-c2ccc(OC)cc2)c(=O)c2c1c1ccccc1n2C | -1.4 | 16.0 | 144.0* | -39.8 | 22.0 | 107.0 | 134.0 | 25.0 | 111.0
C#CCOCCOCCOCCNc1nc(N2CCN(C(=O)[C@H](Cc3cc4ccccc4[nH]3)n3cc([C@@H](N)C(C)CC)nn3)CC2)nc(N2CCN(C(=O)[C@H](CCCCN)n3cc([C@@H](N)CO)nn3)CC2)n1 (stereo partly specified) | x | 57.0* | 202.0* | 42.7 | 109.6* | 107.0 | 204.0 | 52.0 | 108.0
O=C(COC(=O)c1cc(S(=O)(=O)NCc2ccccc2)ccc1O)c1cc2ccccc2o1 | 8.0 | -1.0 | 91.0 | -2.3 | -2.2 | 104.0 | x | x | x
COc1cccc(-c2cc3nc(-c4ccccc4)cc(N4CCC5(CC4)OCCO5)n3n2)c1 | -0.9 | 25.0* | 137.0* | 13.2 | u | 125.0* | 103.0 | -2.0 | 103.0
CC(=O)c1ccc(N2CCc3ccccc3C2)c([N+](=O)[O-])c1 | -7.0 | -12.0 | 73.0 | 3.1 | -3.5 | 72.0*[inhibitor] | 85.0 | -9.0 | 84.0
CC(C)NC(=O)C(=O)NNC(=O)C12CC3CC(CC(C3)C1)C2 | -0.9 | 24.0* | 103.0 | -2.6 | -4.2 | 110.0 | 107.0 | 0.0 | 102.0
CN(C)c1nc(Nc2ccc(F)cc2)nc(Oc2ccc(F)cc2)n1 | 4.7 | 12.0 | 111.0 | -5.6 | 1.2 | 106.0 | x | x | x
SMILES | ATG4B inhibitor | MEKK2mut PB1 HTS | MEKK2 WT-MEK5 | PREPL inhibitor | UBC13 inh | MEKK3 PB1 HTS | MEKK2wt confirm | MEKK2mut confirm | MEKK3-MEK5 inh
COc1ccc(/C=N/NC(=O)c2nnn(-c3nonc3N)c2-c2cccs2)c(OC)c1 | -10.8 | 3.0 | 100.0 | 1.2 | 5.4 | 99.0 | x | x | x
Cc1ccc(CN2CCSc3ccc(C(=O)NCc4ccco4)cc32)cc1 | -2.3 | -15.0 | 58.0*[inhibitor] | 18.1 | 17.9 | 56.0*[inhibitor] | 100.0 | -2.0 | 105.0
O=C(CCN1C(=O)c2ccccc2S1(=O)=O)NCc1ccc(F)cc1 | -0.7 | x | x | x | -1.0 | x | x | x | x
CCOc1ccc(C(C(=O)NCC2CCCO2)N(Cc2ccccc2)C(=O)c2snc(C(N)=O)c2N)cc1 (stereo unspecified) | -6.8 | 0.0 | 94.0 | -7.5 | 13.7 | 99.0 | x | x | x
CNC(=O)C1CC(=O)N(c2ccc(OCC(=O)NCc3ccccc3)cc2)C1 (stereo unspecified) | 1.4 | -34.0 | u | 8.1 | -7.1 | u | x | x | x
Cc1nn2c(COc3ccc(NC(=O)c4ccccc4)cc3)nnc2c2ccccc12 | 0.6 | 1.0 | 109.0 | 1.3 | -5.0 | 147.0* | 102.0 | 1.0 | 101.0
COc1cc(C(CCN2CCCCC2)c2c(OC)cc(OC)c3c(C)cc(=O)oc23)cc(OC)c1OC (stereo unspecified) | -12.4 | 6.0 | 141.0* | 6.8 | -1.3 | 118.0 | 105.0 | 4.0 | 100.0
Cc1ccc(CN2CCNC(=O)C2CC(=O)NC2CCCCCC2)cc1 (stereo unspecified) | -10.8 | 24.0* | 127.0 | -4.3 | -1.1 | 108.0 | 143.0 | 36.0 | 107.0
COc1ccccc1N1CCN(C(=O)c2cccc(S(=O)(=O)N3CCCCCC3)c2)CC1 | -0.7 | x | x | 7.4 | 10.6 | x | x | x | x

Screening data (PubChem)
